Consider 112 compounds from PubChem BioAssay AID488969 (Vanderbilt High Throughput Screening Facility, 2010).

Over roughly 110,000 compounds, “z-score” has its median near -0.1; the highest 2% begin near 2. What follows is part of a selection rich in the highest values, with near analogues and random picks from the rest. Active and inactive are the calls of the source.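 How the source made its calls: active means z-score in the third read window above 3 or below -3; inactive means the rest.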

Sequence of Metabotropic glutamate receptor 8 (Rattus norvegicus) (P70579 whole entry, looked up): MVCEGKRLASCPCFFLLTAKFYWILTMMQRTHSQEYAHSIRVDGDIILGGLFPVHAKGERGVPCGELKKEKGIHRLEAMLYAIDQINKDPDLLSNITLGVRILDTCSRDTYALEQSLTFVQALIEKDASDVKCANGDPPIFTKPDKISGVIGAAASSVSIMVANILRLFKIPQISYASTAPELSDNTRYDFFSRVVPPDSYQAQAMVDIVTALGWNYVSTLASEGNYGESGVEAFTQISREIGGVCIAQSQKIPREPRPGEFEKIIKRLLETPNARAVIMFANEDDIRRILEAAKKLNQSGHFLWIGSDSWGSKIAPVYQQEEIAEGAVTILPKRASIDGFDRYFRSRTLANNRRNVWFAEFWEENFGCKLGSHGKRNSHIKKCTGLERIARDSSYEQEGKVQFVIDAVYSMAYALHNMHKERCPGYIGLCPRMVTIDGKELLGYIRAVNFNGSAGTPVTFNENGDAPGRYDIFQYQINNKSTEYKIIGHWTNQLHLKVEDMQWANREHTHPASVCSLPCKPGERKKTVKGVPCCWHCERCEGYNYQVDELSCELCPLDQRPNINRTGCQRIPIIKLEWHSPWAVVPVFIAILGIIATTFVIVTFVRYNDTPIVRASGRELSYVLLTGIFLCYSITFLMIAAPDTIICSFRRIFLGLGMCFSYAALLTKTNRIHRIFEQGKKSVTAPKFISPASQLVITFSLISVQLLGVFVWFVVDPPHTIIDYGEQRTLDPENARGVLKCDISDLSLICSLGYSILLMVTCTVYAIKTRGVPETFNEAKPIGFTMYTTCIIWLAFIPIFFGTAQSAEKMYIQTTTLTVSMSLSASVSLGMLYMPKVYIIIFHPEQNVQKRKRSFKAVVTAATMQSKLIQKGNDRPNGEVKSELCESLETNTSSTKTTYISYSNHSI

This assay concerns the target Metabotropic glutamate receptor 8 (Rattus norvegicus) (UniProt P70579). The assay is described as follows: rat mGluR8 modulators via GIRK flux, primary screen, cell-based, thallium flux, HTS (AID 488969). Conditions: HEK293 rat mGluR8, GIRK (G protein-gated inwardly rectifying potassium channel) thallium flux, FluoZin2; at 10 µM; stronger effect = higher value; submaximal glutamate (EC20) added with thallium.
`CCC(=O)N1CCN(c2ccccc2NC(=O)COc2ccccc2Cl)CC1` had a z-score of -1.24.
Next, `O=C(CN1CCN(CC(=O)Nc2ccccn2)CC1)Nc1ccccn1`: -0.212; `CCOc1ccc(C(=O)CN2CCN(S(=O)(=O)c3ccc(OC)cc3)CC2)cc1`: -0.414; `CC(C)(C)c1cc(NC(=O)COC(=O)c2ccc3c(=O)n4c(nc3c2)CCC4)n(-c2ccccc2)n1`: -0.264.
Next, `O=C(CSc1nc(O)cc(=O)[nH]1)N1CCCc2ccccc21`: -0.65.
Take `COc1ccccc1NC(=O)COC(=O)c1ccc2c(c1)nc(C)n2-c1ccccc1`: the z-score amounted to -0.283.
For `c1nc(N2CCC3(CC2)OCCO3)c2c3c(sc2n1)CCCC3`, the z-score was found to be -1.04.
Next, `CC(=O)c1cnn(-c2nc3c(C)cccc3s2)c1C`: -0.111; `O=C(CSc1nnc(-c2ccccc2)n1Cc1ccco1)Nc1ccc(S(=O)(=O)N2CCCC2)cc1`: -1.61; `COCCN=c1scc(-c2cccs2)n1/N=C/c1ccc(O)c(O)c1O`: 2.93.
Under `O=C1C2CCCN2C(c2cccc(Br)c2)N1c1ccc(F)cc1` (configuration not stated) stands -0.401; under `Cn1c(CNC(=O)c2ccc(Cl)cc2)nnc1SCC(=O)Nc1sc2c(c1C#N)CCCC2`, 0.356.
Next, `O=c1c(O)c(-c2cccs2)oc2ccc(Cl)cc12`: 14.1 (active).
Compound `Cc1ccc(F)c(NC(=O)C2CCCCC2C(=O)O)c1` (configuration not stated) showed a z-score of 1.59.
`COc1ccc(S(=O)(=O)NCc2csc(-c3cccnc3)n2)cc1` came in with a z-score of -0.168.
For the compound `c1ccc(OCCSc2nc3ccccc3[nH]2)cc1`, the z-score was 2.69.
Under `COc1ccc(/C=N/Nc2snc(SC)c2C#N)cc1OC` stands 0.407.
`CCCCn1nnc(NC(=O)c2ccc(-c3cccc(Cl)c3)o2)n1` came in with a z-score of -0.581.
Under `O=C1N/C(=C/c2ccc(N3CCCC3)cc2)C(=O)N1c1ccccc1` stands -0.886; under `CCOC(=O)c1cc(-c2ccc(OC)cc2)nc2c1c(C)nn2CCC#N`, -0.93; under `COc1cccc2sc(Nc3nnc(-c4cccs4)o3)nc12`, 17.4 (active).
Next, `CCC(=O)Nc1nc2ccccc2n1CCN(CC)CC`: -0.0953; `Cc1ccc(C(=O)NCCSc2ccc(Cl)cc2)cc1S(=O)(=O)Nc1ccccc1`: -0.43.
Under `Cc1ccc2nsnc2c1S(=O)(=O)Nc1cccc2nsnc12` stands 14.7 (active).
On to `C=C(C)CNC(=S)N/N=C(\C)c1ccc(-n2ccnc2)cc1`, for which the z-score is -0.342.
Under `O=C(CCc1ccccc1)NNC(=S)NC(=O)c1ccc(Cl)cc1` stands 3.03 (active); under `Cc1ccccc1C(=O)N1CCN(c2ccc([N+](=O)[O-])c(NCc3cccnc3)c2)CC1`, -0.418.
Under `COc1ccccc1NS(=O)(=O)c1ccc2oc(SC3CCOC3=O)nc2c1` (configuration not stated) stands -1.2; under `O=C(O)CCC(=O)N1N=C(c2c(-c3ccccc3)c3cc(Cl)ccc3[nH]c2=O)CC1c1ccco1` (configuration not stated), -0.219; under `O=C(NNC(=O)c1sccc1-n1cccc1)c1ccccc1`, 0.869.
With `COC(=O)c1ccc(Cl)c(NC(=O)CN2CCN(C)CC2)c1`, the z-score is 4.17 (active).
Take `C/C(CC(=O)Nc1cccc2c1CCCC2)=N\NC(=O)c1ccccc1N`: the z-score came out at 2.22.
Next, `Cc1ccc(-n2c([C@@H]3C[C@H]3c3ccccc3)n[nH]c2=S)cc1`: 0.209; `COc1ccc(-n2c(C)cc(C(=O)CN3C(=O)c4ccccc4C3=O)c2C)cc1`: 0.595.
Next, `O=[N+]([O-])c1ccc(/C=N/NC(=S)Nc2ccccc2)o1`: 2.92; `Cc1cc2c(cc1C)NC1(C(=O)Nc3ccccc31)C1=C(CC(C)(C)CC1=O)N2` (configuration not stated): 0.0524.
Next, `CCOc1ccccc1NC(=O)c1cccc(NC(=O)CC(c2ccccc2)c2ccccc2)c1`: -0.177; `O=C(/N=C1/c2ccccc2CN1c1ccccc1)Nc1ccccc1`: -0.236.
For the compound `COc1ccc(/C=N/n2c(N)nc(-c3ccccc3)c2-c2ccccc2)cc1`, the z-score is -0.377.
Under `COc1ccc(CCNC(=O)CCSc2nc(-c3ccco3)cc(C(F)(F)F)n2)cc1OC` stands -2.59; under `Cc1ccsc1C(=O)Nc1nnc(-c2ccco2)o1`, 0.832.
Next, `Cc1nc2sccc2c(=O)n1-c1cccc(Cl)c1`: -0.144; `Cc1ccccc1OCCCC(=O)Nc1ccc2c(c1)OCO2`: 0.157.
Next, `O=C(C/C(=N\NC(=O)c1ccccc1Br)C(F)(F)F)c1cccs1`: 0.65; `COc1ccc(S(=O)(=O)N(CCc2ccccc2)CC(=O)O)cc1`: 2.73.
`COc1cccc(C2CC(c3ccc(Cl)cc3)n3nc(N)nc3N2)c1` (configuration not stated) registered a z-score of 0.802.
Next, `CCN(CC)c1ccc2cc(-c3nnc(-c4ccccc4)o3)c(=O)oc2c1`: 2.42.
Compound `CCNC(=S)SCCOc1ccc(C)cc1` registered a z-score of 0.376.
On to `O=C(NC(=S)Nc1cccc(Cl)c1N1CCCC1)c1ccc(-c2cccc([N+](=O)[O-])c2)o1`, for which the z-score was 4.93 (active).
Compound `CC(C)C(NC(=O)C1CCCCC1)C(=O)Nc1ccncc1` (configuration not stated) showed a z-score of 0.244.
Next, `CC(C)(C)C1CCC(OC(=O)c2ccncc2)CC1` (configuration not stated): 0.0808; `O=C(N/C(=N\O)c1ccccc1)Nc1ccc(Cl)cc1`: 2.01.
Compound `Oc1cccc(/C=N/Nc2cc(N3CCOCC3)nc(N3CCOCC3)n2)c1` displayed a z-score of -0.242.
Next, `CCC(=O)n1nc(-c2cccnc2)nc1NCc1ccc(OC)cc1`: -5.08 (active); `Cc1cccc(OCCNc2cc(N3CCN(CCO)CC3)ccc2[N+](=O)[O-])c1`: -0.0985; `O=C(Nc1ccc(N2CCOCC2)cc1N1CCOCC1)c1cccs1`: -0.508.
Under `CCc1ccc(NC(=O)N(CCCOC(C)C)C2CCN(C(C)=O)CC2)cc1` stands 0.807; under `CSc1nnc(-c2cc(-c3ccc(C)cc3)nc3ccccc23)o1`, -0.0721; under `O=C(Nc1nc(-c2ccc(Cl)s2)cs1)c1ccccc1`, 0.171.
Under `CCc1ccc(-c2nc(CN3CCC(C(=O)NCCN(CC)c4ccccc4)CC3)c(C)o2)cc1` stands 1.17.
For the compound `OC1(c2ccc3ccccc3c2)CCN(Cc2ccccc2)C1` (configuration not stated), the z-score amounted to 2.
Next, `CC(=O)c1ccc(N2CCCC2)c(F)c1`: 2.4.
`CCOC(=O)CNC(=O)CSc1nc2ncc(Br)cc2[nH]1` came in with a z-score of 0.941.
Next, `O=C(CCSCCc1ccccn1)Nc1ccc(Br)cc1F`: -0.191.
Under `CNc1nc(OCC(F)(F)F)nc(N2CCN(C34CC5CC(CC(C5)C3)C4)CC2)n1` stands 0.418.
Under `O=C(NCCc1c[nH]c2ccccc12)c1cc2sccc2n1Cc1ccccc1` stands -0.216; under `CC(C)(C)C1CCC2(CC1)NC(=S)N(c1ccccc1)N2` (configuration not stated), 0.0264.
Compound `CCCn1c(C)cc(/C=C(\C#N)C(=O)OCC(=O)Nc2cc(OC)c(OC)c(OC)c2)c1C` had a z-score of -0.21.
Next, `Cc1cc(C(=O)OCC(=O)Nc2ccc(F)c(F)c2)c(C)o1`: 0.0113; `COC(=O)c1ccccc1NC(=S)N(Cc1ccc2c(c1)OCO2)Cc1cc2cc(OC)ccc2[nH]c1=O`: -0.529.
Under `CC1Cc2ccccc2N1C(=O)CSc1nnc(CNc2ccccc2)o1` (configuration not stated) stands -0.151; under `Cc1ccc(N2C(N)=NC(N)=NC23CCCC3)c(C)c1`, 0.0847; under `O=C(NC(=S)N1CCCc2ccccc21)c1ccc(Br)cc1`, 9.56 (active).
Next, `C#CCn1c(=NC(=O)c2ccccc2[N+](=O)[O-])sc2cc(S(C)(=O)=O)ccc21`: -0.119.
`CCOc1cccc(C(=O)Nc2ccc3oc(Cc4ccc(Cl)cc4)nc3c2)c1` displayed a z-score of -0.351.
Under `CC(/C=N/n1c(-c2ccc(Cl)cc2)n[nH]c1=S)=C\c1ccco1` stands 6.09 (active).
Next, `CC(C)NC(=O)c1ccc2c(=O)n(Cc3ccco3)c(=S)[nH]c2c1`: 0.167; `O=C(NNC(=S)NC(=O)c1cccnc1)c1ccc(Cl)cc1`: 0.171.
With `CSc1ccccc1NC(=O)Nc1ccc(Cl)cc1`, the z-score was 6.38 (active).
Next, `CCOc1ccc(N(CC(=O)NN=C2CCN(C)CC2)S(C)(=O)=O)cc1`: -0.0704.
Under `CCC(=O)Nc1ccc2c(c1)ncn2-c1ccc(OC)cc1` stands 2.82; under `C/C(=N\NC(=O)c1cccc(C)c1)c1cccc(NC(=O)c2ccco2)c1`, -0.159; under `CCOc1c(Cl)cc(Cl)cc1CNCCNCCO`, 0.738.
Take `O=C(NC(=S)N1CCCc2ccccc21)c1ccccc1`: the z-score is 4.54 (active).
Under `S=C(NCC1CCCCC1)Nc1ccc(Oc2ccccc2)cc1` stands 0.317.
The compound `CS(=O)(=O)N1CCN(c2ccccc2NC(=O)c2ccco2)CC1` displayed a z-score of -0.175.
Next, `O=C(C1CCCCN1S(=O)(=O)c1ccc(F)cc1)N1CCN(c2ccccc2F)CC1` (configuration not stated): -0.386.
Under `Nc1n[nH]c(-c2ccccc2)n1` stands 0.189; under `COc1ccc(C(=O)c2c(C)c3cc(C)ccc3n2CC(O)CN2CCOCC2)cc1` (configuration not stated), -0.197; under `Oc1ccccc1CNc1ccc(Br)cn1`, 5.86 (active).
For the compound `CCn1ncc(Cl)c1C(=O)NC(C)c1ccccc1` (configuration not stated), the z-score is 0.00989.
Regarding `Cc1ccccc1-c1nc(CN2CCCC(C(=O)NCCCN3CCOCC3)C2)c(C)o1` (configuration not stated), the z-score came to -0.359.
Next, `CCCN1C2=NS(=O)(=O)CCN2c2ccccc21`: 0.249; `COc1ccc(NC(=O)C23CC4CC(C2)CC(n2cnc(Br)n2)(C4)C3)cc1Cl`: -0.254.
Under `Cc1occc1C(=O)Nc1cccc(C(=O)O)c1` stands -0.0368; under `COc1cccc(C2=NOC(C(=O)Nc3cccc(C(C)=O)c3)C2)c1OC` (configuration not stated), 0.301.
In turn, `COc1ccc(OC)c(-c2cc(C(=O)Nc3cc(C)on3)no2)c1` yielded a z-score of 0.941.
Take `Cc1cc(C)cc(OCCCCCNCCO)c1`: the z-score amounted to -0.911.
As to `COc1cc(OC)c2nc(C)c3c(c2c1)N(c1ccc(O)cc1)CC3`, the z-score is 3.3 (active).
Next, `Cc1[nH]c2ccccc2c1C(=O)CN1C(=O)NC2(CC(C)CC(C)(C)C2)C1=O` (configuration not stated): -0.266.
In turn, `COc1ccccc1N1CCc2c(C)nc3c(OC)cccc3c21` showed a z-score of -0.0829.
With `Cc1cc(-n2ccc(=O)[nH]c2=O)nc(-c2ccccc2)n1`, the z-score came out at -0.208.
Next, `Cc1nc2oc3ccccc3c(=O)c2c(=O)n1Cc1ccccc1`: 1.14; `Cc1ccc(N=Nc2c(N)[nH]n3c(=O)c4c(nc23)CCCC4)cc1`: -0.696; `N/C(=N\OC(=O)c1cccc(Br)c1)c1ccc(Br)cc1`: -0.325.
For `O=C(COc1ccc(Br)cc1CO)Nc1ccccc1`, the z-score was -0.336.
Next, `O=C(OCCN1C(=O)c2cccc3c(N4CCOCC4)ccc(c23)C1=O)c1cc(Cl)cc(Cl)c1`: 5.23 (active).
Under `CCn1c(SCc2cccc(C)c2)nnc1-c1ccccc1` stands -0.431; under `CC(C)CCn1c(S(=O)(=O)O)nc2ccccc21`, 3.16 (active); under `COc1ccc(NC(=O)c2ocnc2C)cc1OC`, -0.369.
Next, `CCOc1ccc(-n2c(C)nc3cc(C(=O)NCc4ccco4)ccc32)cc1`: 0.364; `CC12CCC(C(=O)N(NC(=O)c3ccccc3Cl)C1=O)C2(C)C` (configuration not stated): 0.00342.
